# Data as given in PubChem BioAssay (NCATS).
# Inconclusive results are not listed. A call without a number means that no potency is given here. Calls of active or inactive are those of the source. The call rests on the fitted dose curve; in most records, active means well fitted inhibition curve with a large enough effect; inconclusive means small, poorly fitted or top-dose-only effect; inactive means flat fitted curve, though single readings scatter.
# Assay: P-glycoprotein substrates identified in KB-8-5-11 adenocarcinoma cell line, qHTS therapeutic library screen (AID 1346987); further: nearly all actives have a fitted effect of over 65% in size
# Conditions: KB-8-5-11 (P-gp overexpressing) viability, CellTiter-Glo, 72 h; series mostly up to 44.5 µM
# Summary of the method: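 In this qHTS, P-gp-rich KB-8-5-11 cells received library compounds across a concentration range. Viability was quantified by luminescence after 72 h at 37 degree C.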
# Potency means the concentration at half of the fitted maximal effect.
Compound,Potency,outcome,"activity change, negative = cytotoxicity"
CC1=C(C)C(=O)OC(C(C)C2C(O)CC3C4C5OC5C5(O)CC(OC6OC(CO)C(O)C(O)C6O)CC(O)C5(C)C4CCC32C)C1 (stereo not given),inactive,–,–
CC(C)C1(O[C@@H]2O[C@H](CO)[C@@H](O)[C@H](O)[C@H]2O)CC=C(CO)CC1 (stereo not given in full),inactive,–,–
CCOC(=O)[C@H](CCc1ccccc1)N[C@@H](C)C(=O)N1C2CCCCC2C[C@H]1C(=O)O (stereo not given in full),inactive,–,–
CC1CCC2C(C)(C)CC(C)(CO)C2(O)C1C(=O)O (stereo not given),inactive,–,–
COc1c(C)c(C(=O)c2ccc(N)c(C(=O)O)c2)n2ccccc12,inactive,–,–
CON(C)C(=O)N1N=C(c2cc(F)ccc2F)S[C@@]1(CCCN)c1ccccc1,0.164 µM (active),–,–
CC(NCc1ccc(OCc2cccc(F)c2)cc1)C(N)=O (stereo not given),inactive,–,–
C[C@@H]1CC[C@]2(C)C(C[C@@H](O)[C@H](O)[C@]23CO3)[C@@]1(C)CCc1ccoc1 (stereo not given in full),inactive,–,–
CC12CC34C=CC(=O)C(C)(CCC(=O)O)C3C(CC1C4)O2 (stereo not given),inactive,–,–
C=C1CCC2C(C)(C)CC(=O)CC2(C)C1CCC(C)CCOC(C)=O (stereo not given),inactive,–,–
CC1=CC(=O)OC(C)(CC(C)(O)C(=O)O)C1 (stereo not given),inactive,–,–
CC1(C)CC(=O)N(CCCCN2CCN(c3ncccn3)CC2)C(=O)C1,inactive,–,–
CC1=CC2(O)/C=C/C(C)(O)CC(O)/C=C/C(=O)OC23C(=O)NC(CC(C)C)C3C1C (stereo not given),inactive,–,–
NCc1ccc(OCCCc2sc(-c3ccc4c(c3)/C(=N/Nc3nc5ccccc5s3)CCC4)nc2C(=O)O)cc1,inactive,–,–
O=C(O)C[C@@H](NC(=O)c1cc(-c2ccc(-c3ccncc3)cc2)cs1)c1ccccc1,inactive,–,–
C[C@@H]1O[C@@H](O[C@H]2[C@H](O)[C@@H](O)[C@H](OC[C@H]3O[C@@H](OC(=O)[C@]45CCC(C)(C)C[C@H]4C4=CCC6[C@@]7(C)C[C@H](O)[C@H](O[C@@H]8O[C@H](CO)[C@@H](O)[C@H](O)[C@H]8O)[C@@](C)(C(=O)O)C7CC[C@@]6(C)[C@]4(C)CC5)[C@H](O[C@@H]4O[C@H](CO)[C@@H](O)[C@H](O)[C@H]4O)[C@@H](O)[C@@H]3O)O[C@@H]2CO)[C@H](O)[C@H](O)[C@H]1O (stereo not given in full),–,inactive [at 9.29 µM],–
COc1ccc(C(OC2OC(CO)C(O)C(O)C2O)C(C)O)cc1 (stereo not given),inactive,–,–
O=S(=O)(NC1CCNCC1)c1cc(S(=O)(=O)c2ccccc2)ccc1C(F)(F)F,inactive,–,–
COC(=O)C1=CO[C@@H](O[C@@H]2O[C@H](CO)[C@@H](O)[C@H](O)[C@H]2O)[C@@H]2[C@@](C)(O)[C@@H](O)C[C@]12O,inactive,–,–
C=CC1(C)C=C2C(O)CC3C(C)(C(=O)O)CCCC3(C)C2CC1 (stereo not given),inactive,–,–

Compound,Potency,outcome,"activity change, negative = cytotoxicity"
COc1cc(/C=C/C(=O)OC2CC(OC(C)=O)C(OC(C)=O)C3C2CCC2C(=O)OC(c4ccoc4)CC23C)ccc1O[C@@H]1O[C@H](CO)[C@@H](O)[C@H](O)[C@H]1O (stereo not given in full),inactive,–,–
C/C=C/C=C/C=C/C(=O)O[C@@H]1[C@@H](OC)C2=C(C(=O)N(C(C)C(=O)O)C2)[C@@]2(C)CCCC(C)(C)[C@H]12 (stereo not given in full),inactive,–,–
C[C@@H]1O[C@@H](O[C@H]2[C@H](O[C@H]3[C@H](O[C@H]4CC[C@@]5(C=O)C(CC[C@]6(C)C5CC=C5C7CC(C)(C)C[C@@H](O)[C@]7(C)CC[C@]56C)C4(C)C)O[C@H](C(=O)O)[C@@H](O)[C@@H]3O)OC[C@@H](O)[C@@H]2O)[C@H](O)[C@H](O)[C@H]1O (stereo not given in full),–,–,5.8% [at 9.29 µM] (inactive)
OC[C@H]1O[C@@H](n2cnc3c2NC=NC[C@H]3O)C[C@@H]1O,inactive,–,–
CNC(=O)COC(=O)NCCC1CCN(c2cccc(C)n2)CC1,inactive,–,–
O=C1CC(c2ccc([N+](=O)[O-])cc2)=NN1c1ccccc1,inactive,–,–
CC1(CCC(=O)O)C(=O)C=CC23CC4CC(OC4(C)C2O)C13 (stereo not given),inactive,–,–
C=C1CCC2(OC1)OC1CC3C4CC=C5CC(O)CC(O[C@@H]6OC[C@@H](O)[C@H](O)[C@H]6O)C5(C)C4CCC3(C)C1(O)C2C (stereo not given in full),inactive,–,–
CCC[C@@H]1C[C@@H](C(=O)N[C@@H]([C@H]2O[C@H](SC)[C@H](OP(=O)(O)O)[C@@H](O)[C@H]2O)[C@H](C)Cl)N(C)C1,inactive,–,–
COc1cc([C@@H]2Oc3c(OC)cc(CCCO)cc3[C@@H]2CO[C@@H]2O[C@H](CO)[C@@H](O)[C@H](O)[C@H]2O)ccc1O,inactive,–,–
Cn1c(=O)cc(N2CCCC(N)C2)n(Cc2ccccc2C#N)c1=O (stereo not given),inactive,–,–
CC(=O)O[C@@H]1[C@@H](OC(=O)/C=C/c2ccccc2)[C@H](C)O[C@@H](O[C@H]2[C@@H]3C=CO[C@@H](O[C@@H]4O[C@H](CO)[C@@H](O)[C@H](O)[C@H]4O)[C@@H]3[C@@]3(CO)O[C@@H]23)[C@@H]1OC(C)=O,inactive,–,–
CC1CCC2(C(=O)OC3OC(COC4OC(CO)C(O)C(O)C4O)C(O)C(O)C3O)CCC3(C)C(=CCC4C5(C)CCC(O)C(C)(C(=O)O)C5CCC43C)C2C1(C)O (stereo not given),–,–,1.52% [at 9.29 µM] (inactive)
OC[C@H]1O[C@@H](Oc2ccc(O)c3cccc(O)c23)[C@H](O)[C@@H](O)[C@@H]1O,inactive,–,–
CC1=C2[C@@H]([C@H](C)CC[C@H]2/C=C(\C)C(=O)O)[C@H](O)C1,inactive,–,–
C[C@@H]1C/C=C/C=C\C=C\C=C\[C@H](O[C@@H]2O[C@H](C)[C@@H](O)[C@H](N)[C@@H]2O)C[C@@H]2O[C@](O)(C[C@@H](O)C[C@H]3O[C@@H]3/C=C/C(=O)O1)C[C@H](O)[C@H]2C(=O)O,inactive,–,–
CCOC(=O)Nc1nc2ccccc2[nH]1,inactive,–,–
COc1cc(/C=C/C(=O)O[C@H]2[C@H](OC(=O)/C=C/c3cc(OC)c(O)c(OC)c3)O[C@H](CO[C@@H]3O[C@H](CO)[C@@H](O)[C@H](O)[C@H]3O)[C@@H](O)[C@@H]2O)ccc1O,inactive,–,–
CCCCNC(=O)[C@@H]1Cc2ccccc2N1C(=O)[C@@H](N)CC,inactive,–,–
O=C(/C=C/c1ccc(O)c(O)c1)OCc1ccccc1O[C@@H]1O[C@H](CO)[C@@H](O)[C@H](O)[C@H]1O,inactive,–,–
